KCNQ2 enhance – potentiators of rat KCNQ2 potassium channel. O88943. CHO-K1 KCNQ2, FluxOR thallium flux fluorescence; hits give high values. B-score at 10 µM. actives 0.54% (n = 310,000). AID 2239;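 active = fluorescence ratio B-score at least 3 SD of library B-scores, with initial fluorescence B-score within 3 of them, cut at about 5.3 in these data; same plate scores as AID 2156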;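 also: B-score of peak minus minimum over baseline fluorescence ratio after K+ and Tl+ stimulus; positive B-score means potentiation of KCNQ2 with more thallium influx and brighter signal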
Target sequence (O88943 whole entry, looked up): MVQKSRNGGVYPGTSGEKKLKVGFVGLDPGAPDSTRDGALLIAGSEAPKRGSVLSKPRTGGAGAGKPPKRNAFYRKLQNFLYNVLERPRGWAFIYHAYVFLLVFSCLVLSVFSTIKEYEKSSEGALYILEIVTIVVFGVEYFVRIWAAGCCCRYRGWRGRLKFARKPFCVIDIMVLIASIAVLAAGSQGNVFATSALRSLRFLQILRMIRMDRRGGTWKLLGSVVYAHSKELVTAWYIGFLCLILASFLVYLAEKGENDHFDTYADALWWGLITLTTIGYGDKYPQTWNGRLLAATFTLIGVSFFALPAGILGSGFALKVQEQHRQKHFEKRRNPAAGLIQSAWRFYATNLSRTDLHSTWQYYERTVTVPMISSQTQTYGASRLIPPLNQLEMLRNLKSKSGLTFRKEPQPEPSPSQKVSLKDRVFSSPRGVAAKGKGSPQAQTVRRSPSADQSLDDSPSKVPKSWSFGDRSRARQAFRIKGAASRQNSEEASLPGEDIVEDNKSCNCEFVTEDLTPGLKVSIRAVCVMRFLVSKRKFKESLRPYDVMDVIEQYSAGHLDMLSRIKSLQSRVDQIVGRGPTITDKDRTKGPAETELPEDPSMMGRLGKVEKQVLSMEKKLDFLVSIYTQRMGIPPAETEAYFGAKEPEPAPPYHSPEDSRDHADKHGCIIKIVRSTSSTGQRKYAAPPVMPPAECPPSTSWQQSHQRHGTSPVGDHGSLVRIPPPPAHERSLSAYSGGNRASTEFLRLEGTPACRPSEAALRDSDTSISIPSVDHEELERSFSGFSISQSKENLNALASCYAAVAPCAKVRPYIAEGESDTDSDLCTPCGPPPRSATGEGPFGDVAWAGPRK
KCNQ2 inh – KCNQ2 (rat) channel inhibition; B-score at 10 µM; actives 1.1% (n = 310,000); O88943; CHO-K1 KCNQ2, FluxOR thallium flux, 20 min; hits give low values;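 active = fluorescence ratio B-score at most minus 3 library SDs, with starting brightness B-score within 2 library SDs, cut at about -5.5 in these data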
Active calls of the source: *; i = inactive; . = no result shown. Shown are actives, neighbours in structure and some others; about 1.6% of the full set was active somewhere.

SMILES	KCNQ2 enhance	KCNQ2 inh
CN(C)c1ccc(C=NC(CO)C(O)c2ccc([N+](=O)[O-])cc2)cc1 (stereo not given)	.	i
COCCCNC(=O)CSc1nc2ccccc2c(=O)n1CCCN1CCCCC1	0.68	i
O=C(Cc1ccsc1)NNC(=O)c1cccc(Cl)c1	0.53	i
CC(=O)Nc1ccc(S(=O)(=O)Nc2ccccc2C(=O)N2CCCCCC2)cc1	.	i
O=C(NCCCNC(=O)c1ccco1)c1ccc(Cl)cc1	.	i
C=CCN1C(=S)CC(c2ccccc2)=Nc2ccccc21	-6.7	-6.7*
O=C(Nc1ccnn1C1CCN(CCCc2ccccc2)CC1)c1ccccc1Cl	1.9	i
CN(C)CC/C=C1\c2ccc(F)cc2Sc2cc(F)c(Cl)cc21	.	i
O=C(NCC(c1cccs1)N1CCOCC1)c1cc([N+](=O)[O-])ccc1Cl (stereo not given)	.	i
CCCOc1cccc(C(=O)NCCNC(=O)c2cnccn2)c1	.	i
COc1cccc(NC(=O)c2nc(SC)ncc2Cl)c1	0.34	i
Cc1[nH]c2nc3ccccc3n2c(=O)c1CCC(C)C	.	i
CCOC(=O)C(C)CC(C)C(=O)N1CCOCCOCCN(C(=O)C(C)CC(C)C(=O)OCC)CCOCC1 (stereo not given)	0.55	i
O=C(NCc1ccccn1)C12CC3CC(CC(C3)C1)C2	.	i
S=C(NCCN1CCOCC1)Nc1ccccc1Cl	0.84	i
CC1(c2ccccc2)CC(C)(C)N2C(=O)Cc3cccc1c32 (stereo not given)	-7.7	-7.7*
Cc1ccc(N2C(=O)c3cccc4c(Oc5ccccc5[N+](=O)[O-])ccc(c34)C2=O)c(C)c1	-6	-6*
Cc1cccc(OCc2nnc(SCC(=O)NC3CCCC3)n2C)c1	0.11	i
C[C@@H]1C=CC(=O)O[C@@H]1c1ccc(Cl)cc1	.	i
C[C@H](NC(=O)[C@@H]1CSC2c3ccccc3C(=O)N21)C(=O)NCc1c(F)cccc1Cl (stereo not given in full)	.	i
C=CCn1c(CSCc2ccccc2)nnc1SCC(=O)NCc1ccccc1	-5.5	-5.5*
CCN(CC)S(=O)(=O)c1cc(NC(=O)CN2C(=O)NC3(CCCc4ccccc43)C2=O)ccc1C (stereo not given)	-5.8	-5.8*
CC(C)Cc1nc(N2CCN(C(=O)C(C)C)CC2)c(C#N)c2c1CCC2	-6.5	-6.5*
COc1ccccc1OCC(=O)N/N=C1\CCc2ccccc21	-5.6	-5.6*
CN(Cc1ccccc1)C(=O)COc1ccccc1Cl	.	i
SMILES	KCNQ2 enhance	KCNQ2 inh
CC(C)=CC(=O)Nc1ccc(OCc2ccccc2)cc1	7.6*	i
CC(=O)n1cc(Nc2ccc([N+](=O)[O-])cc2)c2ccccc21	0.03	i
CCCCNC(=S)N/N=C/C1=CCC2CC1C2(C)C (stereo not given)	5.4*	i
Cn1c(SCC(=O)Nc2ccc(Cl)cc2F)nnc1-c1ccco1	-5.8	-5.8*
COc1ccc(O)c(C(=O)C2c3ccccc3C(=O)N2c2ccc(C)cc2)c1 (stereo not given)	.	i
CC(=O)c1cccc(N2C(=NC(=O)C3CCCCC3)SC3CS(=O)(=O)CC32)c1 (stereo not given)	.	i
COc1cccc(-c2nc(CS(=O)(=O)CC(=O)Nc3cc(F)ccc3F)c(C)o2)c1	.	i
Cc1nc(-c2ccc(NC(=O)c3ccc(Br)o3)cc2)cs1	.	i
O=C(CN(Cc1ccccc1F)C(=O)Cn1nnc(-c2cccs2)n1)NCC1CCCO1 (stereo not given)	0.34	i
Cc1ccc(-c2csc3ncn(-n4c(C)ccc4C)c(=O)c23)o1	-6.6	-6.6*
Cc1ccc(C(=O)N/C(=C\c2ccc(-c3ccc([N+](=O)[O-])cc3)o2)C(=O)NC2CCS(=O)(=O)C2)cc1 (stereo not given)	.	i
COCCNC(=O)Cn1ccc2cc(S(=O)(=O)N3CCCCC3)ccc21	0.35	i
CCOC(=O)Cn1c(=N)n(CCOc2ccc(OC)cc2)c2ccccc21	.	i
Cc1cc(NS(=O)(=O)c2ccc(NC(=O)CCCOc3cccc(C)c3C)cc2)no1	.	i
O=C(CSc1ncnc2c1cnn2CCc1ccccc1)Nc1cccc(C(F)(F)F)c1	-6.7	-6.7*
CN1CCN(c2ccccc2NC(=O)COc2ccc(Cl)cc2)CC1	.	i
O=C(NCCc1ccc(Cl)cc1)C1COc2ccccc2O1 (stereo not given)	-6	-6*
CCN(CC(=O)Nc1ccccc1Br)C1CCCCC1	.	i
O=C(CSc1cccc(C(F)(F)F)c1)NCc1ccccc1	16*	i
COc1ccccc1N(C)S(=O)(=O)c1ccc(C)c(C(=O)Nc2nccs2)c1	.	i
C#CCOC(=O)c1cc(Cl)c(=O)n(Cc2ccc(Cl)cc2Cl)c1	0.87	i
CC(C)c1ccc(-c2nn(-c3ccccc3)cc2C(=O)NCC2CCCO2)cc1 (stereo not given)	.	i
O=c1[nH]cnc2scc(-c3ccccc3)c12	.	i
O=C(Nc1ccc(F)cc1)Nc1ccccc1F	3.2	i
CCOc1ccc2oc(C(=O)NCC(C)(C)CN(C)C)c(C)c2c1	1.1	i
SMILES	KCNQ2 enhance	KCNQ2 inh
c1ccc(Cn2c(CNc3nc4ccccc4n3CCN3CCOCC3)nc3ccccc32)cc1	-6	-6*
Cc1ccc(S(=O)(=O)CC(O)COc2ccc(F)cc2Cl)cc1 (stereo not given)	2.6	i
COc1cccc(-n2nnnc2S(C)(=O)=O)c1	-7.8	-7.8*
COc1ccccc1C(=O)Nc1nc(C)cc(C)n1	2.3	i
COC(=O)C1=C(C(=O)OC)SC(=C2C(=S)C(C)(C)N(C(=O)C(C)C)c3ccccc32)S1	.	i
Cc1sc(NC(=O)C2CSC3(C)CCC(=O)N23)nc1-c1ccccc1 (stereo not given)	-6.9	-6.9*
COC(=O)CSc1nnc(-c2ccc(NS(=O)(=O)c3ccccc3)cc2)o1	-6.2	-6.2*
O=C(c1cc2ccc([N+](=O)[O-])cc2oc1=O)N1CCOCC1	.	i
Cc1cc(NC(=O)CCC(=O)N(CC(=O)NCC2CCCO2)c2ccc(F)c(Cl)c2)no1 (stereo not given)	0.9	i
CC(=O)N/C(=N\c1nc(C)cc(C)n1)Nc1ccccc1Cl	.	i
NNC(=O)COc1ccc(C(F)(F)F)cc1	0.93	i
COCCCNC(=O)C1CCCN(S(=O)(=O)c2ccc(C)cc2)C1 (stereo not given)	0.94	i
Cc1ccc(S(=O)(=O)N/N=C\c2cn(CC(N)=O)c3ccccc23)cc1	.	i
Fc1ccc(-c2cc(C(F)(F)F)nc(-n3cccn3)n2)cc1	.	i
O=C(COc1ccccc1)NC1CCN(Cc2ccccc2)CC1	.	i
CC(=O)Nc1ccc2nc(CN3CCN(Cc4ccc(F)cc4)C(CCO)C3)ccc2c1 (stereo not given)	.	i
Cc1cc(C)c2nc(-c3cccnc3)cc(C(=O)NC(C)c3cnn(C)c3C)c2c1 (stereo not given)	-8	-8*
Cc1ccc(S(=O)(=O)NC(=O)COc2ccccc2C)c(C)c1	0.01	i
CCOC(=O)CN(C(=O)CSc1nnc(-c2ccc(OC)c(OC)c2)o1)c1ccc(F)cc1	-6.6	-6.6*
Cc1cccc(NC(=O)C(Cc2ccccc2)n2cccc2)c1 (stereo not given)	-5.7	-5.7*
